PubChem BioAssay (NCATS)
Results filed as inconclusive are left out. Calls of active or inactive are those of the source. Calls come from the whole dose curve; as a rule, active = well fitted curve in the direction sought with a large enough effect; inconclusive = small, poorly fitted or top-dose-only effect, or another doubt; inactive = no such curve, though single readings can be large; an effect the other way counts as inactive or inconclusive.

Assays:
CRL-7250 = normal cell line; experiment: Cytotoxic Profiling of Annotated Libraries Using Quantitative High-Throughput Screening (AID 1296008); settings: Five cell lines viability, CellTiter-Glo ATP luminescence, 48-72 h; max response: active compounds read low; note: nearly all actives have a fitted effect of over 60% in size; for max response: % is set by controls: 0 for no effect and ±100 for the full control effect
In short: (§1)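 Compounds were pin-transferred onto cells and incubated 48 or 72 hr at 37 degree Celsius, 95% humidity. CellTiter-Glo was added, plates sat 10 min at room temperature, then ATP-coupled luminescence was imaged as the viability read-out.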

HEK293 = experiment: as above; settings: Five cell lines viability, CellTiter-Glo ATP luminescence, 48-72 h; max response: active compounds read low
In short: as §1

HaCat [1] = experiment: as above; settings: Five cell lines viability, CellTiter-Glo ATP luminescence, 48-72 h; max response: active compounds read low
In short: as §1

KB-3-1 = experiment: as above; settings: Five cell lines viability, CellTiter-Glo ATP luminescence, 48-72 h; max response: active compounds read low
In short: as §1

NIH3T3 = experiment: as above; settings: Five cell lines viability, CellTiter-Glo ATP luminescence, 48-72 h; max response: active compounds read low
In short: as §1

HACAT [2] = experiment: qHTS assay to identify novel small-molecules to repurpose for Merkel cell carcinoma treatment (AID 1296009); settings: MCC and control cell lines, CellTiter-Glo viability, 72 h; at 44.8 µM (top of the series) unless noted; note: nearly all actives have a fitted effect of over 60% in size
In short: (§2)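 Luminescence from CellTiter-Glo, read 10 min after addition at room temperature, reported viability following a 72 hr, 37 degree celsius treatment with NPC or MIPE compounds in titration; values normalized to plate controls.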

C33A = experiment: Primary qHTS to identify gynecologic anti-cancer compounds using libraries of approved drugs and bioactive compounds (AID 1345084); settings: Gynecologic cancer cell panel viability, ATPlite luminescence, 48 h; series mostly up to 57.5 µM; note: % is set by controls: 0 for no effect and ±100 for the full control effect; nearly all actives have a fitted effect of over 55% in size
In short: (§3)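 Luminescence from the ATPlite ATP-monitoring reagent indicates viable cell number; lower signal means cytotoxicity. Cells received compound 16 h after seeding and were exposed for 48 h across five concentrations.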

CASKI = experiment: as above; settings: Gynecologic cancer cell panel viability, ATPlite luminescence, 48 h; series mostly up to 57.5 µM
In short: as §3

Es-2 = experiment: as above; settings: Gynecologic cancer cell panel viability, ATPlite luminescence, 48 h; series mostly up to 57.5 µM
In short: as §3

HeLa = experiment: as above; settings: Gynecologic cancer cell panel viability, ATPlite luminescence, 48 h; series mostly up to 57.5 µM
In short: as §3

Hek293T [3] = experiment: as above; settings: Gynecologic cancer cell panel viability, ATPlite luminescence, 48 h, control line for the selectivity index; series mostly up to 57.5 µM
In short: as §3

JEG-3 = experiment: as above; settings: Gynecologic cancer cell panel viability, ATPlite luminescence, 48 h; series mostly up to 57.5 µM
In short: as §3

OV90 = experiment: as above; settings: Gynecologic cancer cell panel viability, ATPlite luminescence, 48 h; series mostly up to 57.5 µM
In short: as §3

PA-1 = experiment: as above; settings: Gynecologic cancer cell panel viability, ATPlite luminescence, 48 h; series mostly up to 57.5 µM
In short: as §3

HEK293T [4] = experiment: qHTS assay to identify novel small-molecules to repurpose for Merkel cell carcinoma treatment (AID 1296009); settings: MCC and control cell lines, CellTiter-Glo viability, 72 h; at 44.8 µM (top of the series) unless noted; note: nearly all actives have a fitted effect of over 60% in size
In short: as §2

CAOV3 = experiment: Primary qHTS to identify gynecologic anti-cancer compounds using libraries of approved drugs and bioactive compounds (AID 1345084); settings: Gynecologic cancer cell panel viability, ATPlite luminescence, 48 h; series mostly up to 57.5 µM; note: % is set by controls: 0 for no effect and ±100 for the full control effect; nearly all actives have a fitted effect of over 55% in size
In short: as §3

TAB113 = experiment: qHTS profiling for inhibitors of Plasmodium falciparum proliferation (AID 504749);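 note: 0% = DMSO vehicle and full inhibition = artemisinin control; nearly all actives have a fitted effect of over 60% in size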; settings: P. falciparum in erythrocytes, SYBR Green DNA, 72 h; series mostly up to 28.7 µM
In short: (§4)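 Fluorescence of SYBR Green-bound parasite DNA, read at 485/535 nm, served as the growth measure. Infected erythrocytes were cultured with compound 72 h; artemisinin (0.29 uM) and DMSO wells defined the normalization range.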

TAB165 = experiment: as above; settings: P. falciparum in erythrocytes, SYBR Green DNA, 72 h; series mostly up to 28.7 µM
In short: as §4

W2 = experiment: as above; settings: P. falciparum in erythrocytes, SYBR Green DNA, 72 h; series mostly up to 28.7 µM
In short: as §4

C=C1CCC2(C(=O)OC3OC(CO)C(O)C(O)C3O)CCC3(C)C(=CCC4C5(C)CCC(OC6OC(CO)C(OC7OC(C)C(O)C(O)C7O)C(OC7OCC(O)C(O)C7O)C6O)C(C)(C)C5CCC43C)C2C1 (stereo not drawn)
inactive: max response (CRL-7250) 4.25% | max response (HEK293) -4.7% | outcome (HaCat [1]) | max response (KB-3-1) 3.47% | max response (NIH3T3) -2.38% | outcome (HACAT [2]) inactive [at 9.27 µM] | activity change, negative = cytotoxicity (C33A) 5.83% [at 11.6 µM] | activity change, negative = cytotoxicity (CASKI) -6.54% [at 11.6 µM] | activity change, negative = cytotoxicity (Es-2) -3.02% [at 11.6 µM] | activity change, negative = cytotoxicity (HeLa) 11.1% [at 11.6 µM] | activity change, negative = cytotoxicity (Hek293T [3]) 6.11% [at 11.6 µM] | activity change, negative = cytotoxicity (JEG-3) 12.2% [at 11.6 µM] | activity change, negative = cytotoxicity (OV90) 9.22% [at 11.6 µM] | activity change, negative = cytotoxicity (PA-1) 18.7% [at 11.6 µM]

CC(C)C1(O)NC(=O)C(CC2(O)c3ccccc3N3C(=O)C(C)(C)NC32)n2c1nc1ccccc1c2=O (stereo not drawn)
inactive: outcome (CRL-7250) | outcome (HEK293) | max response (HaCat [1]) -2.62% | outcome (KB-3-1) | max response (NIH3T3) -5.54% | outcome (HEK293T [4]) inactive [at 17.4 µM] | Potency (C33A) | Potency (CAOV3) | outcome (CASKI) | Potency (Es-2) | Potency (HeLa) | Potency (Hek293T [3]) | Potency (JEG-3) | Potency (OV90)

C[C@@H]1C(=O)O[C@H](C)[C@H]1C[C@@H](O)[C@](C)(O)[C@H]1CC[C@@]2(O)C3=CC(=O)[C@@H]4C[C@@H](O)[C@@H](O)C[C@]4(C)C3CC[C@]12C (stereo partly drawn)
inactive: max response (CRL-7250) -1.86% | outcome (HEK293) | max response (HaCat [1]) -25% | max response (KB-3-1) 8.3% | max response (NIH3T3) 1.28% | outcome (HEK293T [4]) inactive [at 17.4 µM] | Potency (C33A) | Potency (CAOV3) | outcome (CASKI) | Potency (Es-2) | Potency (HeLa) | Potency (Hek293T [3]) | Potency (JEG-3) | Potency (OV90)

C[C@@H]1CC[C@]2(C(=O)O)CC[C@]3(C)C(=CCC4[C@@]5(C)C[C@@H](O)[C@@H](O)C(C)(C)C5CC[C@]43C)C2[C@]1(C)O (stereo partly drawn)
inactive: max response (CRL-7250) -1.23% | outcome (HEK293) | max response (HaCat [1]) -10.3% | max response (KB-3-1) 9.05% | max response (NIH3T3) -8.5% | outcome (HEK293T [4]) inactive [at 17.4 µM] | Potency (C33A) | Potency (CAOV3) | outcome (CASKI) | Potency (Es-2) | Potency (HeLa) | Potency (Hek293T [3]) | Potency (JEG-3) | Potency (OV90)

CC1=CCC(O)C2(C)CCC3C(C)C(=O)OC3C12 (stereo not drawn)
inactive: max response (CRL-7250) -3.96% | max response (HEK293) -18.2% | outcome (HaCat [1]) | max response (KB-3-1) -6.48% | max response (NIH3T3) -0.383% | outcome (HACAT [2]) | Potency (CAOV3) | outcome (CASKI) | Potency (Es-2) | Potency (HeLa) | Potency (Hek293T [3]) | Potency (JEG-3) | Potency (OV90) | Potency (PA-1)

C=C[C@H]1[C@H](O[C@@H]2O[C@H](CO)[C@@H](O)[C@H](O)[C@H]2O)OC=C2C(=O)N3Cc4c([nH]c5ccccc5c4=O)[C@@H]3C[C@H]21
inactive: outcome (CRL-7250) | outcome (HEK293) | max response (HaCat [1]) -8.84% | outcome (KB-3-1) | max response (NIH3T3) -10.2% | outcome (HEK293T [4]) inactive [at 17.4 µM] | Potency (C33A) | Potency (CAOV3) | outcome (CASKI) | Potency (Es-2) | Potency (HeLa) | Potency (Hek293T [3]) | Potency (JEG-3) | Potency (OV90) | Potency (PA-1)

C/C(=C\CO)CC/C=C(\C)C(=O)O[C@@H]1O[C@H](CO)[C@@H](O)[C@H](O)[C@H]1O
inactive: max response (CRL-7250) -4.11% | max response (HEK293) 1.04% | outcome (HaCat [1]) | outcome (KB-3-1) | max response (NIH3T3) 1.84% | outcome (HACAT [2]) | Potency (C33A) | outcome (CASKI) | Potency (Es-2) | Potency (HeLa) | Potency (Hek293T [3]) | Potency (JEG-3) | Potency (OV90) | Potency (PA-1)

N#Cc1cc(-c2n[nH]c(-c3ccncc3)n2)ccn1
inactive: max response (CRL-7250) -0.428% | max response (HEK293) -15.1% | outcome (HaCat [1]) | max response (KB-3-1) -1.34% | max response (NIH3T3) 0.552% | outcome (HACAT [2]) | Potency (C33A) | outcome (CASKI) | Potency (Es-2) | Potency (HeLa) | Potency (Hek293T [3]) | Potency (JEG-3) | Potency (OV90) | Potency (PA-1)

CCc1cccc2c3c([nH]c12)[C@@](CC)(CC(=O)O)OCC3
inactive: outcome (TAB113) | outcome (TAB165) | outcome (W2) | max response (CRL-7250) 0.605% | max response (HEK293) 3.28% | outcome (HaCat [1]) | outcome (KB-3-1) | max response (NIH3T3) 1.91% | outcome (HACAT [2]) | Potency (C33A) | outcome (CASKI) | Potency (Es-2) | Potency (HeLa) | Potency (Hek293T [3]) | Potency (JEG-3) | Potency (OV90) | Potency (PA-1)

CC(=O)O[C@H]1C[C@@H](O)C(C)(C)C2C[C@@H](OC(C)=O)[C@@]3(C)C4=CCC(C(CO)CC(O)C5OC5(C)C)[C@]4(C)CCC3[C@]21C (stereo partly drawn)
inactive: outcome (CRL-7250) | max response (HEK293) -1% | outcome (HaCat [1]) | outcome (KB-3-1) | max response (NIH3T3) -1.52% | outcome (HACAT [2]) inactive [at 17.4 µM] | Potency (C33A) | outcome (CASKI) | Potency (Es-2) | Potency (HeLa) | Potency (Hek293T [3]) | Potency (JEG-3) | Potency (OV90) | Potency (PA-1)

COC(=O)CCC1(C)C(C(C)(C)O)C(O)CC2(C)Oc3c(C)c4c(c(OC)c3CC21)C(=O)OC4 (stereo not drawn)
inactive: max response (CRL-7250) -9.47% | outcome (HEK293) | max response (HaCat [1]) -0.542% | max response (KB-3-1) 5% | max response (NIH3T3) -1.25% | outcome (HEK293T [4]) inactive [at 17.4 µM] | Potency (C33A) | Potency (CAOV3) | outcome (CASKI) | Potency (Es-2) | Potency (HeLa) | Potency (Hek293T [3]) | Potency (JEG-3) | Potency (OV90) | Potency (PA-1)

CC1(C)C2CC[C@]3(C)C(C(=O)C=C4[C@H]5C[C@@](C)(C(=O)O)CC[C@]5(C)CC[C@]43C)[C@@]2(C)CC[C@@H]1O (stereo partly drawn)
inactive: outcome (CRL-7250) | max response (HEK293) -0.352% | outcome (HaCat [1]) | outcome (KB-3-1) | max response (NIH3T3) 2.21% | outcome (HACAT [2]) inactive [at 17.4 µM] | Potency (C33A) | outcome (CASKI) | Potency (Es-2) | Potency (HeLa) | Potency (Hek293T [3]) | Potency (JEG-3) | Potency (OV90) | Potency (PA-1)
